Assay results as given in the antibiotic and cytotoxicity screens of Wong et al. (2023).
Among all 39,000 compounds or so, about 1,500 (3.8%) were called active. This is one part of a sample in which actives are shown more often than they occur.

These molecules were tested on HSkMC (human skeletal muscle cells) (assay: cytotoxicity call (relative viability < 0.9)). Details: 10 µM.

SMILES | cytotoxicity call
C[C@H]1CN([C@@H](C)CO)C(=O)Cc2cc(NC(=O)NC3CCCCC3)ccc2O[C@@H]1CN(C)C(=O)Nc1ccc(C(F)(F)F)cc1 | inactive
COc1ccc2c3c(n(c2c1)C)[C@H](CO)N(C[C@]13CN(C1)C(=O)CN(C)C)C(=O)CN(C)C | inactive
C[C@@H]1CCCCO[C@@H](CN(C)S(=O)(=O)c2cccs2)[C@@H](C)CN([C@H](C)CO)C(=O)c2cc(NC(=O)Nc3ccc(C(F)(F)F)cc3)ccc2O1 | inactive
NC(=O)c1ccc2nc(-c3ccc(C4(N)CCC4)cc3)c(-c3ccccc3)n2n1 | inactive
COc1ccccc1S(=O)(=O)N(C)C[C@H]1OCc2cn(nn2)CCCC(=O)N([C@H](C)CO)C[C@H]1C | inactive
C[C@@H]1CN([C@H](C)CO)C(=O)c2cc(NC(=O)Cn3cnnn3)ccc2O[C@@H]1CN(C)Cc1ccc(Oc2ccccc2)cc1 | inactive
C[C@@H]1CN([C@H](C)CO)C(=O)c2cccc(NC(=O)Nc3cccc4ccccc34)c2O[C@@H]1CN(C)C(=O)Nc1ccc(C(F)(F)F)cc1 | active
C[C@@H]1CN([C@H](C)CO)C(=O)CCCn2cc(nn2)CO[C@H]1CN(C)S(=O)(=O)c1ccc(Oc2ccccc2)nc1 | inactive
C[C@H](CO)N1C[C@H](C)[C@H](CN(C)CC2CCCCC2)OCCCC[C@H](C)Oc2ccc(NC(=O)Nc3ccc(F)cc3)cc2C1=O | active
Cn1cnc(S(=O)(=O)N2C[C@H](O)COC[C@@H]3O[C@@H](CC(=O)NCc4cccc(F)c4)CC[C@H]32)c1 | inactive
C[C@H](CO)N1C[C@H](C)[C@H](CN(C)C(=O)Nc2cccc3ccccc23)Oc2c(NS(=O)(=O)c3ccc(F)cc3)cccc2C1=O | active
C[C@H]1CCCCO[C@@H](CN(C)C(=O)NC2CCCCC2)[C@@H](C)CN([C@@H](C)CO)C(=O)c2cc(NC(=O)Nc3ccc(C(F)(F)F)cc3)ccc2O1 | inactive
C[C@H](CO)N1C[C@H](C)[C@@H](CN(C)C(=O)c2ccccc2)OCCCC[C@H](C)Oc2ccc(NC(=O)Nc3cccc4ccccc34)cc2C1=O | inactive
COc1ccccc1C#Cc1ccc2c(c1)O[C@H](CN(C)Cc1cccnc1)[C@@H](C)CN([C@@H](C)CO)S2(=O)=O | active
COC(=O)c1ccc(O)cc1 | inactive
C[C@@H]1CN([C@H](C)CO)C(=O)Cc2cc(NC(=O)Nc3ccc4c(c3)OCO4)ccc2O[C@H]1CN(C)Cc1ccc(Cl)c(Cl)c1 | inactive
COc1ccc2c3c([nH]c2c1)[C@@H](CO)N(CC1CCCCC1)C[C@]13CCN(CC1)C(=O)NC1CCCC1 | inactive
CC(C)[Si]1(C(C)C)OCc2cc(-c3ccc(-c4ccc(Cl)c(Cl)c4)o3)nc(CCc3ccccc3)c21 | inactive
C[C@H]1CN([C@@H](C)CO)C(=O)c2cccc(NC(=O)C3CCOCC3)c2O[C@H]1CN(C)Cc1ccccc1 | inactive
CCC(C)C1OC2(CCC1C)CC1CC(CC=C(C)C(OC3CC(OC)C(OC4CC(OC)C(O)C(C)O4)C(C)O3)C(C)C=CC=C3COC4C(O)C(C)=CC(C(=O)O1)C34O)O2 (stereo not given) | inactive
C[C@@H]1CN([C@H](C)CO)C(=O)c2cc(NC(=O)Nc3ccccc3)ccc2O[C@@H](C)CCCCO[C@@H]1CN(C)Cc1ccc(C(F)(F)F)cc1 | inactive
CCCCCCCc1c(C)c(O)cc2c1[nH]c1ccccc12 | inactive

SMILES | cytotoxicity call
COc1cc2c(NC3CCN(C(C)C)CC3)nc(N3CCC(F)(F)CC3)nc2cc1OCCCN1CCCC1 | active
O=C1N[C@@H](c2ccccc2)COCc2cn(nn2)CC[C@H](Cc2ccc(C(F)(F)F)cc2)C(=O)N[C@@H](c2ccccc2)COCc2cn(nn2)CC[C@@H]1Cc1ccc(C(F)(F)F)cc1 | inactive
C[C@@H]1CN([C@H](C)CO)C(=O)Cc2cc(NC(=O)CCCCCC(=O)Nc3ccccc3N)ccc2O[C@@H]1CN(C)C(=O)Nc1ccc(F)cc1 | inactive
C[C@H]1CN([C@@H](C)CO)C(=O)c2cc(NC(=O)Nc3cccc4ccccc34)ccc2O[C@@H]1CN(C)C(=O)NC1CCCCC1 | inactive
NCC[C@H]1CC[C@@H](NC(=O)C2CC2)[C@@H](CO)O1 | inactive
C[C@H](CO)N1C[C@H](C)[C@H](CN(C)Cc2ccc(Cl)c(Cl)c2)Oc2ccc(NC(=O)Nc3ccccc3)cc2CC1=O | active
COc1ccc(NC(=O)N(C)C[C@@H]2OCCCC[C@@H](C)Oc3ccc(NC(=O)Cc4ccccc4)cc3C(=O)N([C@@H](C)CO)C[C@H]2C)cc1 | inactive
Cc1ccc(S(=O)(=O)N(C)C[C@@H]2OCCCC[C@@H](C)Oc3ccc(NS(C)(=O)=O)cc3C(=O)N([C@@H](C)CO)C[C@H]2C)cc1 | inactive
COc1cccc(S(=O)(=O)Nc2ccc3c(c2)[C@H]2C[C@@H](CC(=O)NCc4ccccc4F)O[C@@H](CO)[C@H]2O3)c1 | inactive
COCC#Cc1ccc2c(c1)O[C@@H](CN(C)C(=O)C1CCOCC1)[C@H](C)CN([C@H](C)CO)S2(=O)=O | inactive
OC[C@@H]1CC[C@@H]2O[C@H](CCc3ccc(C#Cc4ccccc4)cc3)[C@@H](n3cc(-c4ccccc4)nn3)C[C@@H]2O1 | active
C[C@@H]1CN([C@H](C)CO)C(=O)CCCn2nncc2CO[C@@H]1CN(C)Cc1cccc2c1OCCCO2 | inactive
C[C@H](CO)N1C[C@H](C)[C@@H](CN(C)Cc2ccc3c(c2)OCO3)Oc2cc(C#CCN(C)C)ccc2S1(=O)=O | inactive
C[C@H](CO)N1C[C@H](C)[C@H](CN(C)CC2CCCCC2)Oc2c(NC(=O)Nc3ccc(F)cc3)cccc2C1=O | inactive
C[C@@H]1CN([C@@H](C)CO)C(=O)c2cc(NC(=O)Nc3ccc(F)cc3)ccc2O[C@@H](C)CCCCO[C@@H]1CN(C)Cc1ccc2c(c1)OCO2 | inactive
CCCn1c(=O)c(C#N)cn(C2CC2)c1=O | inactive
C[C@H](CO)N1C[C@H](C)[C@@H](CN(C)C(=O)Nc2cccc3ccccc23)OCCCC[C@H](C)Oc2ccc(NC(=O)Nc3ccc(F)cc3)cc2C1=O | inactive
C[C@H]1CN([C@@H](C)CO)C(=O)c2cc(C#Cc3ccccn3)cnc2O[C@H]1CN(C)C(=O)CCN1CCCCC1 | inactive
C[C@@H]1CCCCO[C@H](CN(C)C(=O)c2ccccc2)[C@@H](C)CN([C@@H](C)CO)C(=O)c2cc(NS(=O)(=O)c3cccs3)ccc2O1 | inactive
C[C@@H]1CN([C@@H](C)CO)C(=O)c2cc(NC(=O)Nc3ccc4c(c3)OCO4)ccc2O[C@@H](C)CCCCO[C@@H]1CN(C)Cc1ccc(C(F)(F)F)cc1 | inactive
C[C@@H]1CN([C@@H](C)CO)C(=O)c2cc(NC(=O)NC3CCCCC3)ccc2O[C@H]1CN(C)Cc1ccc(Oc2ccccc2)cc1 | active
COc1ccc2c3c([nH]c2c1)[C@@H](CO)N(C[C@]13CN(CCc2ccccc2)C1)C(=O)CN1CCOCC1 | inactive

SMILES | cytotoxicity call
C[C@@H]1CN([C@@H](C)CO)C(=O)CCCn2cc(nn2)CO[C@H]1CN(C)C(=O)Nc1cccc(Oc2ccccn2)c1 | inactive
COc1ccc([Si](C)(C)[C@@H]2[C@@H](CCn3cc([C@H](O)c4ccccc4)nn3)O[C@]3(C(=O)N(C)c4c(Br)cc(C)cc43)[C@H]2C)cc1 | active
C[C@H]1CN([C@@H](C)CO)S(=O)(=O)c2ccc(C#Cc3ccc(F)cc3)cc2O[C@@H]1CN(C)C(=O)c1ccccn1 | inactive
C[C@H]1CN([C@@H](C)CO)C(=O)Cc2cc(NC(=O)Nc3ccc(C(F)(F)F)cc3)ccc2O[C@H]1CN(C)Cc1ccc(Cl)c(Cl)c1 | active
COc1ccc(S(=O)(=O)Nc2ccc3c(c2)C(=O)N([C@@H](C)CO)C[C@@H](C)[C@@H](CN(C)C(=O)Nc2ccccc2)OCCCC[C@@H](C)O3)cc1 | inactive
CCc1c(c/2[nH]c1/C=C/1\N=C(/C(=C/3\N=C(/C=C/4\N/C(=C2)C(=C4C)C=C)[C@@H](C)[C@@H]3CCC(=O)O)CC(=O)N[C@@H](CC(=O)O)C(=O)O)C(=C1C)C(=O)O)C | inactive
CN1CCN(c2ccc(OC(F)(F)F)c(Nc3ncc4c(n3)-c3c(c(C(N)=O)nn3CCO)CC4)c2)CC1 | active
C[C@H](CO)N1C[C@H](C)[C@H](CN(C)Cc2ccc(Cl)c(Cl)c2)Oc2ccc(NC(=O)Nc3ccc4c(c3)OCO4)cc2C1=O | inactive
Cc1cc(C=Cc2ccc3cc(N(C)C)ccc3[n+]2C)c(C)n1-c1ccccc1.O=C([O-])c1cc2ccccc2c(Cc2c(O)c(C(=O)O)cc3ccccc23)c1O | active
C[C@H]1CN([C@@H](C)CO)C(=O)c2cccc(NC(=O)Nc3ccc(C(F)(F)F)cc3)c2O[C@@H]1CN(C)Cc1ccncc1 | inactive
C[C@@H]1CN([C@H](C)CO)C(=O)Cc2cc(NS(=O)(=O)c3ccc(Cl)cc3)ccc2O[C@@H]1CN(C)Cc1ccc(-c2ccccc2)cc1 | active
O=C(O)CCC(=O)O | inactive
COc1cccc(CN2C[C@@H](C)[C@H](OC)CN(C)C(=O)c3cc(NS(=O)(=O)c4cn(C)cn4)ccc3OC[C@H]2C)c1 | inactive
C[C@@H]1CN([C@@H](C)CO)S(=O)(=O)c2ccc(C#CC3CCCC3)cc2O[C@H]1CN(C)C(=O)Cc1ccncc1 | inactive
Cc1noc(C)c1NC(=O)N(C)C[C@H]1Oc2c(NC(=O)Nc3ccc(C(F)(F)F)cc3)cccc2C(=O)N([C@H](C)CO)C[C@H]1C | inactive
O=C(CN1CCOCC1)N[C@H]1CC[C@H](CCNC(=O)C2CCCCC2)O[C@@H]1CO | inactive
C[C@@H]1CN([C@@H](C)CO)C(=O)c2cc(NC(=O)Nc3ccccc3)ccc2O[C@@H](C)CCCCO[C@@H]1CN(C)Cc1ccc(C(F)(F)F)cc1 | inactive
C[C@H]1CN([C@@H](C)CO)C(=O)Cc2cc(NC(=O)Nc3ccc4c(c3)OCO4)ccc2O[C@@H]1CN(C)Cc1ccc(Oc2ccccc2)cc1 | inactive
C[C@H](CO)N1C[C@H](C)[C@@H](CN(C)Cc2ccccc2)OCCCC[C@H](C)Oc2ccc(NC(=O)Nc3ccc4c(c3)OCO4)cc2C1=O | inactive
C[C@@H]1CN([C@@H](C)CO)C(=O)c2cc(NC(=O)CCCN(C)C)ccc2O[C@H]1CN(C)Cc1ccc2c(c1)OCO2 | inactive
C[C@H](CO)N1C[C@H](C)[C@H](CN(C)C(=O)Nc2ccccc2)Oc2c(NC(=O)Nc3cccc4ccccc34)cccc2C1=O | inactive
